The campaign covered roughly 4,100 compounds. About 1,600 (39%) were called active. Inconclusive results (about 25%) are left out. Calls follow the shape of the dose curve; as a rule, active = well fitted inhibition curve with a large enough effect; inconclusive = small, poorly fitted or top-dose-only effect; inactive = no such curve, though single readings can be large or run the other way. The list shows a part of the results.
Experiment: qHTS Validation assay for Inhibitors of Plasmodium falciparum Dd2 growth in vitro; also: nearly all actives have a fitted effect of over 70% in size
Conditions: P. falciparum Dd2 in RBCs, SYBR Green growth, 72 h; series mostly up to 28.7 µM; activity change, negative = inhibition: at the top concentration
Summary of the method: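 P. falciparum Dd2-infected red blood cells (2.5% hematocrit, 0.3% parasitemia) grown 72 h at 37 °C under 5% O2 with compounds in a titration, 29 uM to 0.5 nM final. Growth read as SYBR Green-1 fluorescence after ~16 h lysis; artesunate 300 nM as positive control.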
% is scaled to controls: 0 for no effect and ±100 for the full control effect; potency is read from the fitted curve at half-maximal effect.

Activity change, negative = inhibition, inactive:
O=C(Nc1ccc(-c2nnc3n2CCCC3)cc1)c1ccc2ccccc2n1 -19.6%, O=S(=O)(Cc1ccccc1F)N1CCCC(Cn2c(C3CC3)nc3cccnc32)C1 (centres undefined) -8.66%, COc1ccc(OC)c(CNC(=O)C2CCN(c3ncnc4c3nc3n4CCCCC3)CC2)c1 0%, CCCn1c(=N)c(C(=O)NC2CCCCC2)cc2c(=O)n3cc(C)ccc3nc21 -8.41%, CC(=O)N1CCN(c2nc3c(s2)CC(C(=O)NCc2cccc(Cl)c2)CC3)CC1 (centres undefined) -21.9%, COc1ccc(CNC(=O)Cn2c(SCC(=O)N(C)c3ccccc3)nc3ccccc32)cc1 21.9%, COc1cccc(CNC(=O)Cn2c(SCC(=O)Nc3ccc(F)cc3)nc3ccccc32)c1 -22.5%, O=C1COc2ccc(-c3ccc(Cl)cc3)nc2CN1Cc1ccccc1 24% [at 43.1 µM], CN(CCc1ccccn1)c1ccc(-c2nc(COc3ccccc3)no2)cn1 -8.59%, O=C(NC1CCCN(c2cc(-c3ccccc3)[nH]n2)C1)c1cccc(Cl)c1 (centres undefined) -27.5%, CC(=O)N(C)C1CCCc2ccccc21 (centres undefined) 45.2% [at 57.5 µM], CC(Oc1ccccc1)C(=O)Nc1cnc(-c2cccc(Cl)c2)nc1 (centres undefined) -22.4%, COc1cc(Cn2nnc3ccccc32)cc(Br)c1O 33%, Nc1ccc(NC(=O)c2cccc(C(=O)Nc3ccc(N)cc3Cl)c2)c(Cl)c1 9%, COc1ccccc1NC(=O)C(=O)NCCc1csc(-c2cccc(F)c2)n1 17.3%, COc1ccc(S(=O)(=O)N2CCCC(Cc3noc(-c4ccncc4)n3)C2)cc1 (centres undefined) 4.86%, O=C(Nc1ccc(-c2nc3cc(NC(=O)c4ccccc4F)ccc3o2)cc1)c1ccccc1F 54%, C=CCCC(=O)Nc1nc(C)c(-c2csc(Nc3ccc(Cl)cc3)n2)s1 -14.8%, Cc1cnc(C(=O)N[C@@H]2CCC[C@@H]2C(=O)NCc2ccc3c(c2)OCO3)cn1 0.894%, COc1cc(OC)cc(C(=O)N2CCC(c3nc(C4CCOC4)no3)CC2)c1 (centres undefined) 12.6%, COc1cncc(Nc2ncc(-c3c(C)noc3C)c3c2OCC3)c1 -18.9% [at 43.1 µM], Cc1ccc(S(=O)(=O)Nc2cc(=O)[nH]c(SCC(=O)Nc3cccc(C)c3)n2)cc1 35.4%, Cc1cc(C)n(CC(=O)N[C@@H]2CN(Cc3cccnc3)C[C@H]2CN(C)C)n1 8.7%, O=C1NCCCCCN(C(=O)c2ccsc2)[C@@H]2C[C@@H](C(=O)N3CCc4ccccc4C3)C[C@H]12 -27.2%, CC(C)c1ccc(CN2CCc3ncc(C(=O)NCCN4CCNC4=O)n3CC2)cc1 21.5% [at 43.1 µM], COc1ccc(Nc2cc(C)nc3ncnn23)cc1Cl -25.8%, O=C(NCc1nc2ccccc2[nH]1)C1=C[C@@H](c2ccccc2)C[C@@H](OCCCCO)O1 20.8%, Cc1cccnc1NC(=O)COc1ccc2oc3c(c2c1)CCCC3 26%, Cc1cc(NC2C3CC4CC(C3)CC2C4)n2nnnc2n1 (centres undefined) -20.8%, O=C(Cn1cc(C(=O)c2ccncc2)c(=O)c2cc(F)ccc21)Nc1ccc(Cl)cc1 5.87%, Cn1nc(-c2nncn2CC2CC2)c2c1CCN(C(=O)c1[nH]nc3c1COc1ccccc1-3)C2 -23.7%, O=C(Cn1c(-c2ccccc2)noc1=O)NCc1ccccc1 8.85%, COCC(=O)N1CCC2(CC1)CCN(Cc1cccs1)c1ccccc1O2 -11.4%, Cc1ccc(C)c(-c2cc3c(=O)n(CCNC(=O)c4cccc(N(C)C)c4)ccn3n2)c1 0.608%

Potency, active:
CCC(C)N(CCNC(=O)c1ccc2c(c1)NC(=O)c1ccccc1S2)C1CCCCC1 (centres undefined) 13.3 µM, CCN(CC)CCCC(C)Nc1cc(/C=C/c2ccccc2Cl)nc2cc(Cl)ccc12 (centres undefined) 0.842 µM, CCN(C(=O)CSc1nc(-c2ccc(C(C)C)cc2)no1)c1ccccc1 0.944 µM, CCCC(C)C(=O)Nc1ncc(S(=O)(=O)c2ccc([N+](=O)[O-])cc2)s1 (centres undefined) 5.96 µM, Cc1ccc(C)c(NC(=O)CN(C)C(=O)c2cc3ccccc3o2)c1 13.3 µM, CCCn1c2c(c(=N)c3c1CCC3)CCCC2 10.6 µM, Cc1noc(C)c1-c1cc2c(cc(-c3ccccc3)n2C)c(-c2ccnn2C)n1 8.63 µM, CCOc1ccccc1NC(=O)Cn1c(-c2ccc(Cl)cc2)noc1=O 5.96 µM, CCC1=Nc2cc(C(=O)NCc3ccco3)ccc2Sc2ccc(C)cc21 8.41 µM, O=c1c2ccccc2sc2nc(C3CCCCC3)n(Cc3ccco3)c(=O)c12 7.5 µM, Cc1ccc(NC(=O)Cn2c(-c3ccccc3)nc(C)c(CCO)c2=O)cc1Cl 10.6 µM, OCCNc1nc(Nc2ccc(Br)cc2)nc2ccccc12 2.66 µM, Nc1nonc1-n1nnc(C(=O)N/N=C/c2ccc(Br)cc2)c1-c1ccc2c(c1)OCO2 0.422 µM, O=C1C2=C(Nc3ccccc3SC2c2c(F)cccc2Cl)c2ccccc21 (centres undefined) 9.44 µM, COc1ccc(-c2cc(N3CCN(C(=O)c4c[nH]c5ccccc45)CC3)n[nH]2)cc1 15 µM, COC(=O)[C@]1(C)CCC[C@@]2(C)C3CC[C@@]4(C)C[C@]3(CCC21)CC(=O)N4Cc1ccc(OC)cc1 (some centres undefined) 3.76 µM, CC(C(=O)NC1CCCC1)N1CCN(S(=O)(=O)c2ccc(C(C)(C)C)cc2)CC1 (centres undefined) 8.41 µM, COc1cc(-c2nc(-c3c(C)noc3C)cc3c2cc(C)n3CCN(C)C)ccn1 17.2 µM, CC(=O)C1=C(c2ccc(Cl)c(Cl)c2)N(C(C)=O)n2cnnc2S1 3.76 µM, Cc1ccc(NC(=O)c2c(C)oc3ccc(O)c(CN(C)Cc4ccccc4)c23)c(C)c1 5.96 µM, CC(C)c1ccccc1Oc1c(C(F)(F)F)oc2c(CN3CCN(C)CC3)c(O)ccc2c1=O 0.668 µM, Cc1ccc(C)c(OCCn2cc(C(=O)c3ccco3)c3ccccc32)c1 5.31 µM, Cc1ccccc1OCCn1cc(C(=O)c2ccco2)c2ccccc21 5.31 µM, COc1ccc(-n2nc(C(=O)NCC(=O)N3CCN(c4ccccc4OC)CC3)c3ccccc3c2=O)cc1OC 6.68 µM, CN1CCN(c2ccc3ncc(Nc4ccccc4-c4ccccc4)n3n2)CC1 0.863 µM, COc1ccc2c(c1)c(CN1CCCCCCN(C)C(=O)[C@@H]3CCC[C@@H]31)cn2C 15 µM, Oc1c(C(Nc2ccccn2)c2ccccc2F)ccc2cccnc12 (centres undefined) 9.44 µM, CCN(CC)CCN1C(=O)c2ccccc2NC1c1ccc(N(C)C)cc1 (centres undefined) 4.22 µM, CCOC(=O)c1ccc2c(c1)[C@@H]1C=CC[C@@H]1[C@H](c1cccc(OC)c1OC)N2 2.66 µM, Cc1ccc(S(=O)(=O)N2CCN(C(=S)NCc3ccc4c(c3)OCO4)CC2)cc1 2.37 µM, C/C(=N\NC(=O)c1ccccc1OCc1ccc(F)cc1)c1ccccn1 4.73 µM, COc1ccc(C(C)NC(=S)NC2CCCC2)cc1OC (centres undefined) 6.68 µM, Cc1ccc(-n2ncc(C(=O)N3CCN(c4cc(Cl)ccc4C)CC3)c2C2CCN(C(=O)OC(C)(C)C)CC2)cc1 8.41 µM, COc1ccc(-c2nnc(C[C@@H]3C[C@@H](C(C)C)[C@H](CN4CCC(O)CC4)C=C3C)o2)cc1 9.44 µM, CCN(CC)CCCNC(=O)c1nn(-c2ccc(OC)c(Cl)c2)c(=O)c2c1c1ccccc1n2C 10.6 µM, COc1ccccc1NC(=O)N1CC(=O)Nc2sc3c(c2C1c1ccccc1)CCCC3 (centres undefined) 15 µM, Cc1ccc(NC(=O)c2cc(C(=O)c3cc(Cl)ccc3O)cn(-c3ccc(C)cc3)c2=O)cc1 0.422 µM, Cc1cc(C(F)(F)F)nn1CC(=O)NCCc1ncc(C)n1CC1CC1 10.6 µM, Oc1ccc(Nc2ccnc3cc(Cl)ccc23)cc1 1.68 µM, CCOC(=O)c1c[nH]c2cc(OCC(C)C)c(OCC(C)C)cc2c1=O 0.944 µM, CCn1c(/C=C/c2cc(Br)ccc2O)nc2ccccc2c1=O 4.22 µM, Cc1ccc2nc(-c3ccc(O)c(O)c3)cn2c1 13.3 µM, OC(COc1ccccc1CNCCc1ccccc1)CN1CCSCC1 (centres undefined) 2.11 µM, CCn1ccc2ccc(CN3CCCC(O)(CN4CCCC4)C3)cc21 (centres undefined) 7.5 µM, CC1(c2ccccc2)N(Cc2cccnc2)C(=O)OC12CCN(Cc1ccccc1)CC2 (centres undefined) 17.2 µM, O=C(Nc1nc(-c2ccccn2)cs1)Nc1ccc(F)cc1F 5.31 µM, CCN1CCN(c2cc(C)c3cc(NC(=O)/C=C/c4ccc(OCCC(C)C)cc4)ccc3n2)CC1 2.11 µM, Cc1nccn1CC(O)Cn1c2ccccc2c2ccccc21 (centres undefined) 8.41 µM, Cc1cc(NC(=O)c2cc(-c3ccco3)on2)nn1Cc1ccc(Cl)cc1 8.41 µM, O=C(Nc1cccnc1)c1cc(-c2cccnc2)nc2ccc(Br)cc12 2.66 µM, CCc1nc2c(c(-c3ccc(O)cc3)n1)CCN(Cc1ccc(OC(F)(F)F)cc1)CC2 1.5 µM, COC(=O)c1c(-c2c(Cl)cccc2Cl)noc1NC(=O)NN1CCCCC1 2.37 µM, COc1cccc(-c2cc(C(=O)Nc3cc(Cl)ccc3O)on2)c1 4.73 µM, CCCN1CCN(CCCNC(=O)c2ccc3c(c2)sc2nc(-c4ccc(OC)cc4)cn23)CC1 4.73 µM, O=C(CCC1CCCN(Cc2cccn2-c2cccnc2)C1)Nc1ccccc1F (centres undefined) 6.68 µM
